Only some compounds are listed: those with a hit (about 2.7% of all), similar ones and a draw of the others.
HEK293 tox = cytotoxicity in counter-screen for GLP-1R inverse agonists. Potency, µM (top dose mostly 38.3 µM), for inactives: at the top dose activity change, negative = inhibition, most hits filed as inhibitors. 410,000 tested, 0.13% active. HEK293 cAMP-luciferase reporter cells, luminescence, 24 h;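 also: loss of luciferase light is scored as toxicity; % is scaled to controls: 0 for no effect and ±100 for the full control effect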
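Step one: seed cells (200 cells/uL, DMEM with 10% Nu serum, 1% pen-strep). Step two: 12-hour incubation at 37 deg C. Step three: pin 23 nL compound, incubate 24 hr. Step four: add luciferase reagent, read luminescence 12 min later.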
GLP-1R inv ag = acts as inverse agonist at human GLP-1 receptor | P43220 | HEK293 GLP-1R CRE-luciferase, luminescence, 24 h; GLP-1R form is constitutively active | 410,000 tested, 1.6% active | Potency, µM (top dose mostly 38.3 µM), inactives show at the top dose activity change, negative = inhibition, usual class: inhibitors; also: % is scaled to controls: 0 for no effect and ±100 for the full control effect; nearly all actives have a fitted effect of over 55% in size
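Stable HEK293 clone (constitutively active GLP-1R + cAMP-response luciferase); 200 cells/uL plated, 12 h pre-culture, compound 24 hr, 37 deg C/5% CO2; detection reagent 12 min RT; luminescence.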
TrxR1 substrate = is turned over as a substrate by rat TrxR1; 390,000 tested, 0.01% active; AID 588456; Potency, µM (titrated, usually from 114 µM), without a hit: top-dose activity change, negative = substrate turnover; O89049; purified TrxR1 substrate turnover, NADPH consumption readout; also: % is scaled to controls: 0 for no effect and ±100 for the full control effect; nearly all actives have a fitted effect of over 50% in size
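Rat TrxR1, dispensed at 90 nM, was prereduced with 400 uM NADPH (final) for 5 min at ~22 deg C, then incubated with compound 15 min before 400 uM selenite. A first-read NADPH fluorescence drop versus no-compound background flagged substrates.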
IDH1 R132H inh = human IDH1 R132H inhibition; 390,000 tested, 0.093% active; O75874; Potency, µM (doses to about 76.6 µM), without a hit: top-dose activity change, negative = inhibition, hits mostly inhibitors; IDH1-R132H enzyme, NADPH consumption, diaphorase/resazurin fluorescence; also: % is scaled to controls: 0 for no effect and ±100 for the full control effect; nearly all actives have a fitted effect of over 65% in size
Target sequence (O75874 whole entry R132H, stated change not applied): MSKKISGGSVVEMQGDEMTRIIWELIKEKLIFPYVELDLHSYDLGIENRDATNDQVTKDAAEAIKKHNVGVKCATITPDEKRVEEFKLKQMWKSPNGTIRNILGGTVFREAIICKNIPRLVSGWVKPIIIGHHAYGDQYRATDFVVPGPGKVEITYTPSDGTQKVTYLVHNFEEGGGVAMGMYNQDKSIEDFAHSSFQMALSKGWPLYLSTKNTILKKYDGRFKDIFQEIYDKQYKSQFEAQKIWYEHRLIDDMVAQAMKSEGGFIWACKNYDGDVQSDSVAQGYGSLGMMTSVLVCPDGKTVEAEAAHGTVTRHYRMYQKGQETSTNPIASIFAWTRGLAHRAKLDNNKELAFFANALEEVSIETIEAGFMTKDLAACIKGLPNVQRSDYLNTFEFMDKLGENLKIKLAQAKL
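IDH1-R132H (0.5 ug/mL dispensed) in pH 7.5 Tris buffer was preincubated 30 min with compound, then given a substrate mix of 0.016 mM NADPH and 2 mM alpha-KG for 80 min at room temperature; remaining NADPH was read by diaphorase/resazurin fluorescence.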
TrxR1 inh = rat TrxR1 inhibition; AID 588453; Potency, µM (top dose mostly 114 µM), without a hit: at the highest dose activity change, negative = inhibition, actives largely listed as inhibitors; O89049; 390,000 tested, 1% active; recombinant rTrxR1, NADPH fluorescence consumption, selenite substrate; also: % is scaled to controls: 0 for no effect and ±100 for the full control effect; nearly all actives have a fitted effect of over 65% in size
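Rat TrxR1 (90 nM in the dispensed reagent) was pre-reduced with 400 uM NADPH for 5 min at room temperature, then incubated with compound for 15 min. After 400 uM selenite was added, NADPH fluorescence (Ex 340/Em 450 nm) was followed for 8 min.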
GLP-1R agonist = GLP-1 receptor (human) agonism; HEK293 GLP-1R CRE-luciferase, luminescence, 4-6 h; cells express a hypersensitive GLP-1R form; AID 624172; Potency, µM (highest dose often 45.6 µM), without a hit: at the top dose activation, actives largely listed as activators; P43220; 380,000 tested, 0.007% active; also: % of control where 0% means no effect
An asterisk follows results filed as active; i = inactive; ? = inconclusive; / = no result given; [ ] = another dose, or the depositor's remark. Calls follow the shape of the dose curve; as a rule, active = well fitted curve in the direction sought with a large enough effect; inconclusive = small, poorly fitted or top-dose-only effect, or another doubt; inactive = no such curve, though single readings can be large; an effect the other way counts as inactive or inconclusive. Potency is read from the fitted curve at half-maximal effect.

SMILES	HEK293 tox	GLP-1R inv ag	TrxR1 substrate	IDH1 R132H inh	TrxR1 inh	GLP-1R agonist
COc1cccc(NC(=S)N2CCN(C(c3ccccc3)c3ccccc3)CC2)c1	2%	10µM*	-11%	-3%	-14%	-21%
COc1cccc2c1[C@@H]1CN(CCCCn3c(=O)[nH]c4c(sc5ncc(-c6ccccc6)nc54)c3=O)C[C@@H]1CO2	-22%	10µM*	-4%[57.1 µM]	4%	?	-3%
CC(C)OP(=O)(OC(C)C)C1(O)C(=O)Nc2ccc(Br)cc21 (configuration not stated)	11%	8%	-1%	10%	40µM*	-12%
Nc1nc(-c2ccc(Br)cc2)c(S(=O)(=O)c2ccccc2)s1	-19%	?	-6%	-5%	-5%	-2%
CN(C)c1ccc(/C=N/NC(=O)c2ccccc2O)o1	0%	13%	6%[57.1 µM]	10%	?	1%
O=C(C1=C(O)C(=O)N(CCN2CCOCC2)C1c1ccccn1)c1cccs1 (configuration not stated)	-7%	0%	1%	7%	22µM*	-2%
CCc1ccccc1NC(=O)C1CCCN(c2cnccn2)C1 (configuration not stated)	-5%	2%	-2%	9%	10%	/
Cc1nc([N+](=O)[O-])c(Sc2nc3ccccc3n2C)n1Cc1ccccc1	?	4%	-3%	6%	6.3µM*	-35%
O=C(Nc1ccnn1C1CCN(CCCC2CCCC2)CC1)c1ccccc1Cl	-22%	10µM*	4%	5%	16%	5%
CCCCC[C@@H](C)N1C[C@@H](COCc2ccccc2)Oc2cc(N3CC[C@@H](O)C3)ccc2S1(=O)=O	-21%	14µM*	/	/	/	1%
O=C1N=C(N2CCOCC2)S/C1=C/c1ccc(-c2ccc(F)cc2)o1	18%	19%	-2%	7%	-3%	5%
COc1ccc(OCC(=O)Nc2c(C(=O)N(CCN(C)C)Cc3ccco3)oc3ccccc23)cc1	10%	7.9µM*	-13%	15%	?	5%
Cc1ccc(CSc2ncc(Cl)c(C(=O)Nc3nnc(C)s3)n2)cc1	-8%	21%	1%	-28%	10%	/
CNC(=O)c1ccc2nc(-c3ccco3)c(-c3ccco3)nc2c1	/	/	-5%	/	4µM*	/
COc1cc(NC(=O)N2CCC3(CC2)Nc2cc(F)ccc2-n2cccc23)cc(OC)c1OC	-21%	?	-4%[57.1 µM]	4%	6%[57.1 µM]	/
COc1ccc(-n2cc(CNC(C)c3ccncn3)c(-c3cccc(F)c3)n2)cc1 (configuration not stated)	3%	?	12%[57.1 µM]	0%	13%[57.1 µM]	8%
CCOC(=O)CSc1nc2ccc(NC(=O)COc3ccccc3C)cc2s1	-8%	-8%	-1%	6%	14%	/
O=C(N/N=C/c1ccc(O)cc1)c1ccc(COc2cc(Cl)ccc2Cl)o1	-28%	1.4µM*	23%[57.1 µM]	1%	3%[57.1 µM]	-4%
COc1ccc(C(=O)NC(=S)Nc2cccnc2)cc1[N+](=O)[O-]	-4%	-8%	-3%	-8%	10µM*	-15%
CCN1CCN(CCCNC(=O)c2cc3cc4ccc(OC)cc4nc3o2)CC1	-4%	-13%	i	4%	?	-3%
COc1ccc2c(c1)CCc1c(C(=O)N(C)c3ccccc3)noc1-2	4%	?	-3%	-11%	79µM*	13%
O=C(c1ccco1)N1CCN(C(=O)c2cnn3c2NC(c2cccs2)CC3C(F)(F)F)CC1 (configuration not stated)	1%	4%	0%	-2%	-3%	12%
Cc1cc(C)cc(NC(=S)NC(=O)C2CC2)c1	?	11µM*	-10%	0%	?	19%
C/C1=C2/[N-]C(C(CC(N)=O)[C@@]2(C)CCC(=O)NCC(C)OP(=O)([O-])O[C@H]2[C@@H](O)[C@@H](n3cnc4cc(C)c(C)cc43)O[C@@H]2CO)[C@]2(C)N=C(/C(C)=C3N=C(/C=C4N=C1C(CCC(N)=O)C\4(C)C)[C@@H](CCC(N)=O)[C@]\3(C)CC(N)=O)[C@@H](CCC(N)=O)[C@]2(C)CC(N)=O.CC(=O)O.[Co] (some centres not stated)	/	/	/	/	/	-7%
O=C(NCc1ccccc1)C(c1ccc(-c2ccccc2)cc1)N1CCN(CCN2CCOCC2)CC1 (configuration not stated)	-10%	?	/	/	/	/
CCN(CC)CCN(Cc1cc2cc(C)c(C)cc2[nH]c1=O)C(=S)NCc1ccco1	?	10µM*	-17%[57.1 µM]	8%	25%[57.1 µM]	13%

Screening results deposited in PubChem by National Center for Advancing Translational Sciences (NCATS).
